# Source: PubChem BioAssay
# Results filed as inconclusive are left out. The source made the active and inactive calls. Cut-off read from the data, not from the text of the source, unless noted: active = inhibition above about 80%; inactive = the rest.
# How the values were obtained:
# [1] = target: ATP-dependent translocase ABCB1 (Homo sapiens) (UniProt P08183); assay: MDR1 (ABCB1) efflux transporter inhibition, cell-based (AID 377; in the data active = fluorescence slope change above about 50%); conditions: MDR1-expressing cells, fluorescent substrate accumulation slope; stronger effect = higher value; concentration not given here
# [2] = hESC survival regulators, cell-based (AID 493140; call rule not given here;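 note: cells exposed to compounds for four days before counting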); conditions: human embryonic stem cell survival screen; stronger effect = higher value
# [3] = LFS_MB_1R medulloblastoma cell growth inhibition, synergistic combos for chromothripsis tumors, cisplatin or BGB combos (AID 1671452); conditions: LFS_MB_1R medulloblastoma cells, stronger effect = higher value;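 note: cells exposed for 96 hours before readout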
# [4] = CRL2098 osteosarcoma cell growth inhibition, synergistic combos for chromothripsis tumors, BGB or cisplatin IC20 combos (AID 1671454); conditions: CRL2098 osteosarcoma cells, drug combinations, stronger effect = higher value;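 note: cells exposed for 96 h before readout; 0% = vehicle DMSO and 100% = killing by high DMSO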
# [5] = HD-MB03 medulloblastoma cell growth inhibition, synergistic combos for chromothripsis tumors, BGB or cisplatin IC20 combos (AID 1671455; in the data active = inhibition above about 83%;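 note: 0% = vehicle DMSO and 100% = high DMSO as cytotoxic control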); conditions: HD-MB03 medulloblastoma cells, stronger effect = higher value
# [6] = UWB1.289 ovarian carcinoma cell growth inhibition, synergistic combos for chromothripsis tumors, BGB or cisplatin combos (AID 1671456); conditions: UWB1.289 ovarian carcinoma cells, stronger effect = higher value;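 note: cells exposed to compound for four days; 0% = vehicle DMSO and 100% = killing by high DMSO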
# [7] = LFS_MB_2R medulloblastoma cell growth inhibition, synergistic combos for chromothripsis tumors, cisplatin combos (AID 1671457); conditions: LFS_MB_2R medulloblastoma cells, stronger effect = higher value;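 note: cells exposed to compound for four days before readout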
# [8] = UWB1.289_BRCA1 ovarian cancer growth, cell-based, BGB or cisplatin combinations (AID 1671459); conditions: UWB1.289 BRCA1 ovarian carcinoma, drug combinations, stronger effect = higher value
# [9] = human astrocyte viability loss, single and combined drugs, cytotoxicity control for chromothriptic childhood tumor combination screen, cell-based, BGB or cisplatin IC20 combos (AID 1671460); conditions: Human astrocytes, drug combinations, stronger effect = higher value;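 note: cells exposed to compounds for 96 hours before viability readout; 0% = vehicle and 100% = killing control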
# [10] = growth inhibition of CRL1545 osteosarcoma cells, cell-based, cisplatin and BGB IC20 combos (AID 1671464); conditions: stronger effect = higher value;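 note: cells exposed to compound for 96 hours before readout; 0% = vehicle DMSO and 100% = high DMSO killing control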
# [11] = mitochondrial permeability transition inhibitors (AID 1580; call rule not given here); conditions: isolated mitochondria, permeability transition inhibition
# [12] = inhibitors of polyQ aggregate elongation, biochemical, solid-phase synthetic aggregates, QA3 (AID 1585; call rule not given here); conditions: biotin-polyQ incorporation; EC50: measured here: elongation inhibition potency; inhibition: at 100 µM, stronger effect = higher value
# [13] = enhancers of SMN2 over SMN1 splicing, cell-based, SMN2/SMN1 luciferase reporters (AID 1598; call rule not given here); conditions: SMN2 vs SMN1 luciferase splicing reporter cells, at 10 µM; SMN1 luciferase ratio: measured here: SMN1 luciferase reporter average; SMN2 luciferase ratio: measured here: SMN2 luciferase reporter average, stronger effect = higher value; SMN2/SMN1 luciferase ratio: stronger effect = higher value
# [14] = circadian clock period modulators, cell-based, LOPAC library, luminescence reporter (AID 2774; call rule not given here;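 note: values are relative to mean of DMSO wells on each plate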); conditions: circadian reporter cells, at 7 µM, actives lie on both sides
# [15] = measured here: combination with cisplatin, at 0.5 µM
# [16] = measured here: combination with cisplatin, at 5 µM
# ATP-dependent translocase ABCB1 (Homo sapiens), sequence (P08183 whole entry, looked up): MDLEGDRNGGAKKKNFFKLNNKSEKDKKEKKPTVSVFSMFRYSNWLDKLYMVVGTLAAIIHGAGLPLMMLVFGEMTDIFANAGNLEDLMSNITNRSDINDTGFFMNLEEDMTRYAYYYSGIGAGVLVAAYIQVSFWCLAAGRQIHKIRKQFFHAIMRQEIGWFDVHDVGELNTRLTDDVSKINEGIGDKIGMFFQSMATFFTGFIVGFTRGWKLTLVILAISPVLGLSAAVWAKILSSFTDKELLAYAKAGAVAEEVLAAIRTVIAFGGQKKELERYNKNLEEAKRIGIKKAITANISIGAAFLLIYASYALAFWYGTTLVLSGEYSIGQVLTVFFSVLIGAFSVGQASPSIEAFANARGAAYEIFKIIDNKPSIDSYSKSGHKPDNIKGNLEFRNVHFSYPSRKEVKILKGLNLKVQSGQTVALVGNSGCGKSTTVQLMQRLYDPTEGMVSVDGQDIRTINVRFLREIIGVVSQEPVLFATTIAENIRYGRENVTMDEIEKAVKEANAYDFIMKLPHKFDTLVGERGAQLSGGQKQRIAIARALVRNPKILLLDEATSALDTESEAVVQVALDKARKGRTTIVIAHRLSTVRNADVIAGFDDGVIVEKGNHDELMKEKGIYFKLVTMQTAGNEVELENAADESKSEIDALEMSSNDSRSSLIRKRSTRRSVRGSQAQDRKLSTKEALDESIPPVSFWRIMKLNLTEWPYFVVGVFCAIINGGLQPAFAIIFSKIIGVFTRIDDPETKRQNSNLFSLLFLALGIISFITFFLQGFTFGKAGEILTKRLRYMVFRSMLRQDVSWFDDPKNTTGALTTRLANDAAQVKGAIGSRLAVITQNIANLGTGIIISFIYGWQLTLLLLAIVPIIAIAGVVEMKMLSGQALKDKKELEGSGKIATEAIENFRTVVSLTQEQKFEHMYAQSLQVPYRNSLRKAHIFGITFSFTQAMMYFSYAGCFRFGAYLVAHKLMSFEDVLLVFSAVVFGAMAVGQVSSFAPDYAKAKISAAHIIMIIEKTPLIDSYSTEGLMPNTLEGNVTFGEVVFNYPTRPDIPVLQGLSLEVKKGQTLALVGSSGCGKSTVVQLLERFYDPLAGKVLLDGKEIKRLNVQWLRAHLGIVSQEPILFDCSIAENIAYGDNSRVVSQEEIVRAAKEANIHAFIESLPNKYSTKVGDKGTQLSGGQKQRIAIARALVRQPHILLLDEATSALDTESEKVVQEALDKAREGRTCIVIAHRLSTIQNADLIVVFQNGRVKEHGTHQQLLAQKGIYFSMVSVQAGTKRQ
structure (smiles),measurement,setting,value
C[C@H]1NC(=O)NC1=O,fluorescence slope change,[1],1.4% (inactive)
same,survival,[2],3.67 (inactive)
C=CC1=C(C)C2=CC3=NC(=C(CC(=O)O)C4=NC(=C(C)C4=C(O)O)C=c4[nH]c(c(C)c4CC)=CC1=N2)C(CCC(=O)O)C3C (configuration not stated),inhibition,[3]; at 0.5 µM,-18.3% (inactive)
same,inhibition,"[3]; measured here: combination with BGB IC40, at 0.05 µM",-22.1%
same,inhibition,[3]; [15],-13.2%
same,inhibition,[3]; [16],-2.96%
same,inhibition,[4]; at 0.5 µM,-39.9% (inactive)
same,inhibition,"[4]; measured here: combination with BGB at IC20, at 0.5 µM",-14.4%
same,inhibition,"[4]; measured here: combination with cisplatin at IC20, at 0.5 µM",-71.5%
same,inhibition,[5]; at 0.5 µM,-9.12% (inactive)
same,inhibition,"[5]; measured here: combo with BGB at IC20, at 0.5 µM",-0.977%
same,inhibition,"[5]; measured here: combo with cisplatin at IC20, at 0.5 µM",-18.8%
same,inhibition,[6]; at 0.5 µM,-0.22% (inactive)
same,inhibition,"[6]; measured here: inhibition with BGB combination, at 0.05 µM",-17.7%
same,inhibition,"[6]; measured here: inhibition with cisplatin combination, at 0.05 µM",-4.64%
same,inhibition,[7]; at 0.5 µM,-20% (inactive)
same,inhibition,[7]; [15],-3.5%
same,inhibition,[7]; [16],-14.7%
same,inhibition,"[8]; BGB combination, concentration series, at 5 µM",12.6%
same,inhibition,[8]; at 0.5 µM,-3.06% (inactive)
same,inhibition,"[8]; cisplatin combination, concentration series, at 5 µM",10.4%
same,inhibition,[9]; at 0.5 µM,-8.5% (inactive)
same,inhibition,"[9]; measured here: combo with BGB IC20, at 0.5 µM",-9.9%
same,inhibition,"[9]; measured here: combo with cisplatin IC20, at 0.5 µM",-17.9%
same,inhibition,[10]; at 0.5 µM,-23.9% (inactive)
same,inhibition,"[10]; measured here: with BGB IC20 combination, at 0.5 µM",2.58%
same,inhibition,"[10]; measured here: with cisplatin IC20 combination, at 0.5 µM",-37.1%
same,inhibition,"[10]; single agent, at 0.05 µM",3.9%
same,inhibition,"[10]; single agent, at 5 µM",17%
CC1(C)S[C@@H]2[C@H](NC(=O)[C@H](C(=O)O)c3ccsc3)C(=O)N2[C@H]1C(=O)O,survival,[2],15.8 (inactive)
CC[C@@H](C(=O)C(C)[C@@H](O)[C@H](C)CCc1ccc(C)c(O)c1C(=O)O)C1OC(CC)(C2CC[C@](O)(CC)[C@H](C)O2)C[C@@H]1C (some centres not stated),EC50,[11],0.1 µM (active)
O=c1c(O)cc2c(O)oc3c(=O)c(O)cc4c3c2c1CC=4O,EC50,[12],44 µM
same,inhibition,[12],82% (active)
CC[C@@]1(O)C[C@H](OC2CC(N(C)C)C(OC3CC(O)C(OC4CCC(=O)C(C)O4)C(C)O3)C(C)O2)c2c(cc3c(c2O)C(=O)c2c(O)cccc2C3=O)[C@H]1C(=O)OC (some centres not stated),SMN1 luciferase ratio,[13],1.26
same,SMN2/SMN1 luciferase ratio,[13],1.34 (active)
same,SMN2 luciferase ratio,[13],1.64
NCCNC(=O)c1ccc(Cl)cc1,period change,[14],0.02 h (inactive)
